# BAZ2B block = inhibitors of human BAZ2B bromodomain; Potency, µM (doses to about 114 µM), actives largely listed as inhibitors; hit rate 4.4% among 360,000; AlphaScreen BAZ2B-H3K14Ac peptide displacement; AID 504333; note: nearly all actives have a fitted effect of over 60% in size
#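 Inhibition is scored as reduced AlphaScreen emission. The BAZ2B/b-H3(5-23)K14Ac complex (50 nM each) in PBS pH 7.4, 0.01% Tween-20 meets compound (up to 110 uM) for 30 min at RT before bead addition.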
# G9a inh = blocks human histone lysine methyltransferase G9a; G9a H3K9 monomethylation, AlphaScreen, 2 h; Potency, µM (titrated, usually from 102 µM), hits mostly inhibitors; hit rate 8.8% among 350,000; note: nearly all actives have a fitted effect of over 75% in size
#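 Enzyme 20 nM + cpd, 15 min RT; add b-H3K9 pep 500 nM / SAM 20 uM; 2 h RT; anti-H3K9me1 Ab 0.5 ug/mL + SA donor / anti-rabbit acceptor beads 20 ug/mL each, 10 min; AlphaScreen read.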
# CtBP-E1A blk = blocks the CtBP interaction with E1A | AID 651724 | hit rate 0.49% among 340,000 | activity change, % (test concentration not listed) | AlphaScreen GST-E1A/His-CtBP binding, 1536-well; hits give low values; in the data active = activity change below about -65%; inconclusive = mostly about -30% to -63%
#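 GST-E1A and His-tagged CtBP (125 nM each as 5X stock) were preincubated with pin-transferred compound for 2 h at 37 °C in the dark, then glutathione donor and nickel acceptor beads were added for 1 h before AlphaScreen reading.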
# JMJD2A Tudor inh = inhibitors of human JMJD2A Tudor domain; O75164; AlphaScreen JMJD2A-Tudor / H3K4me3 peptide binding; Potency, µM (highest dose often 114 µM), most hits filed as inhibitors; hit rate 4.4% among 390,000; AID 504339; note: nearly all actives have a fitted effect of over 50% in size
# Six1-Eya2 blk = Six1/Eya2 interaction inhibition; AlphaScreen GST-Six1/His-Eya2 binding, biochemical; hits give low values; hit rate 0.56% among 360,000; Q15475+O00167; AID 651725; activity change, % (concentration not given with the values); in the data active = activity change below about -65%; inconclusive = mostly about -30% to -63%
#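 AlphaScreen luminescence read after one hour at 37 °C in darkness. Pin-transferred compounds met GST-Six1 and His-Eya2 protein (5X stock 250 nM/500 nM) plus glutathione donor and Ni-chelate acceptor beads (5X, 50 ug/mL).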
# HP1b binding inh = inhibitors of HP1-beta chromodomain binding to methylated histone tails. AlphaScreen HP1-beta / biotin-H3K9me3 peptide binding. Potency, µM (highest dose often 114 µM), most hits filed as inhibitors. hit rate 0.56% among 390,000. AID 540317; note: nearly all actives have a fitted effect of over 70% in size
#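 Compound inhibition of the preformed complex between 50 nM HP1-beta and 50 nM biotinylated H3K9me3 peptide was read by AlphaScreen. Buffer was PBS pH 7.4 with 0.01% Tween-20. Incubations ran 30 min at room temperature, with 10 ug/mL donor/acceptor beads.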
# A number is an active result; - = inactive; ? = inconclusive; . = no result shown; [ ] = remark or other dose. The list is not random: actives were taken first. Their share in the collection is about 10%. Unless noted, calls come from the whole dose curve; as a rule, active = well fitted inhibition curve with a large enough effect; inconclusive = small, poorly fitted or top-dose-only effect; inactive = no such curve, though single readings can be large or run the other way.
SMILES,BAZ2B block,G9a inh,CtBP-E1A blk,JMJD2A Tudor inh,Six1-Eya2 blk,HP1b binding inh
c1ccc(-c2ccccc2OCCn2cncn2)cc1,-,?,-,-,-,-
C=CC(=O)N1CCCC(Nc2nc(Nc3ccc(N(C)C(=O)CC)cc3C)nc3nc[nH]c23)C1 (stereo not drawn),.,.,?,-,-67,-
CSc1nsc(/C=C/Nc2cccc(Cl)c2)c1C#N,?,10µM,-,?,-,-
COc1ccc(-c2cc(C(F)(F)F)nc(SCC(=O)Nc3ccc(O)cc3)n2)cc1OC,-,-,.,-,.,-
COCCOC(=O)/C(C#N)=C/c1cn(Cc2ccccc2)nc1-c1cccnc1,79µM,?,-,35µM,-,-
O=C(CCCn1c(=O)c2sccc2n(Cc2cccc(Cl)c2)c1=O)NCc1ccc2c(c1)OCO2,-,-,.,-,.,-
O=C(NCc1ccc2c(c1)CCN2C(=O)c1ccc(F)cc1)c1cc2ccccc2[nH]1,-,-,.,-,.,-
CC(C)CC(=O)Nc1nnc2n1CCS2,-,?,.,-,.,-
O=C(c1ccc(Cl)cc1)C1C2C(=O)N(c3ccccc3)C(=O)C2C2CCCN21 (stereo not drawn),?,8.91µM,-,-[11.4 µM],-,-
OCCN(Cc1ccccc1)CC1CC=CCC1 (stereo not drawn),79µM,10µM,-,10µM,-,?
Cc1c(Cl)cccc1NC(=O)CCS(=O)(=O)c1ccc2c(c1)CC(=O)N2C,-,-,.,-,.,-
CCN(CC)CCC(c1ccc(N(C)C)cc1)c1c(O)cc(OC)cc1OC (stereo not drawn),50µM,?,?,40µM,?,?
CCc1ccc(S(=O)(=O)/N=C2\C=C(Nc3ccc(O)cc3)C(=O)c3ccccc32)cc1,8.91µM,7.08µM,-89.5,7.08µM,-69.7,10µM
COc1ccc([C@H]2CN(c3ccc(OC)cc3)C(=O)[C@@H]2CC(=O)Nc2ccccc2)cc1,.,.,-,.,-,.
O=S(=O)(NCc1ccco1)c1ccc2ccccc2c1,?,-,-,-,-,-
CCCCC1OC2(C)OC(=N)C1(C#N)C(C#N)(C#N)C2c1ccccc1 (stereo not drawn),-,45µM,-,-,-,-
O=C(/C=C/c1ccc(F)cc1)c1cc(Br)ccc1O,-,-,-,-,-,-
CCN(CC)c1ccc(/C=N/NC(=O)C(O)(c2ccccc2)c2ccccc2)o1,-,28µM,.,.,.,.
NS(=O)(=O)c1ccc(NC(=O)CSc2nnc(NC3CC3)s2)cc1,?,45µM,-,?,-,?
NNc1nc(-c2ccccc2)cc(-c2ccccc2O)n1,50µM,-,-,?,-,-
CCCOc1ccc(C(=O)Nc2ccc3nn(-c4ccc(OC)c(Cl)c4)nc3c2)cc1,-,-,.,-,.,-
O=C(Cn1c(=O)nc(-c2ccccc2)c2ccccc21)Nc1ccc(Cl)cc1F,-,-,.,-,.,-
COc1ccc2c(c1)CC(C(=O)NCCN1CCN(c3cccc(C)c3C)CC1)CO2 (stereo not drawn),-,-,.,-,.,-
Cc1nn(Cc2ccc(C(=O)Nc3nccs3)cc2)c(C)c1Cl,-,45µM,-,-,-,-
CN(C)c1ccc(C(C(=O)NCc2ccccc2)N(Cc2ccco2)C(=O)c2snc(C(N)=O)c2N)cc1 (stereo not drawn),?,35.5µM,-,?,-,-
SMILES,BAZ2B block,G9a inh,CtBP-E1A blk,JMJD2A Tudor inh,Six1-Eya2 blk,HP1b binding inh
COc1cc([N+](=O)[O-])ccc1NC(=O)NNC(=O)c1sccc1C,-,71µM,-,-,-,-
Oc1cccc(/C=C/c2ccc3cccc(O)c3n2)c1,?,-,?,-,-,-
Cc1nn(C(C)C(=O)N/N=C/c2ccc(N(C)C)cc2)c(C)c1[N+](=O)[O-] (stereo not drawn),?,56.2µM,-,?,-,-
Cc1c(N=c2scc(-c3ccccc3)n2C)c(=O)n(-c2ccccc2)n1C,?,-,-,-,-,-
CCCOc1cccc(-c2nn(-c3ccccc3)cc2/C=C(\C#N)C(=O)NCCCn2ccnc2)c1,?,-,-,45µM,-,?
CSc1nn(Cc2ccccc2C)c(NC(C)=O)c1S(=O)(=O)c1ccc(C)cc1,-,-,.,-,.,-
CCN(Cc1ccccc1)C(=O)Cn1cnc2c1c(=O)n(C)c(=O)n2C,-,-,-,-,-,-
Cn1c(C(=O)NCc2ccc(F)cc2)cc2cc(S(=O)(=O)N3CCCCC3)ccc21,-,-,.,-,.,-
CCN1CCN(c2nc(Nc3ccc(C)c(C)c3)nc(N)c2[N+](=O)[O-])CC1,?,10µM,?,?,?,?
O=C(Nc1ccc(N2CCN(c3ccc(F)cc3)CC2)c(C(=O)O)c1)c1cccs1,-,-,.,-,.,-

# High-throughput results as filed in PubChem.
